Most compounds without a hit are left out; they make up all but 13% or so of the library.
USP8 inh: human USP8 deubiquitinase inhibition | purified USP8, Ub-rhodamine cleavage fluorescence, 30 min | inhibition, % at 20 µM | actives 4.2% (n = 47,000)
Target sequence (P40818 whole entry, looked up): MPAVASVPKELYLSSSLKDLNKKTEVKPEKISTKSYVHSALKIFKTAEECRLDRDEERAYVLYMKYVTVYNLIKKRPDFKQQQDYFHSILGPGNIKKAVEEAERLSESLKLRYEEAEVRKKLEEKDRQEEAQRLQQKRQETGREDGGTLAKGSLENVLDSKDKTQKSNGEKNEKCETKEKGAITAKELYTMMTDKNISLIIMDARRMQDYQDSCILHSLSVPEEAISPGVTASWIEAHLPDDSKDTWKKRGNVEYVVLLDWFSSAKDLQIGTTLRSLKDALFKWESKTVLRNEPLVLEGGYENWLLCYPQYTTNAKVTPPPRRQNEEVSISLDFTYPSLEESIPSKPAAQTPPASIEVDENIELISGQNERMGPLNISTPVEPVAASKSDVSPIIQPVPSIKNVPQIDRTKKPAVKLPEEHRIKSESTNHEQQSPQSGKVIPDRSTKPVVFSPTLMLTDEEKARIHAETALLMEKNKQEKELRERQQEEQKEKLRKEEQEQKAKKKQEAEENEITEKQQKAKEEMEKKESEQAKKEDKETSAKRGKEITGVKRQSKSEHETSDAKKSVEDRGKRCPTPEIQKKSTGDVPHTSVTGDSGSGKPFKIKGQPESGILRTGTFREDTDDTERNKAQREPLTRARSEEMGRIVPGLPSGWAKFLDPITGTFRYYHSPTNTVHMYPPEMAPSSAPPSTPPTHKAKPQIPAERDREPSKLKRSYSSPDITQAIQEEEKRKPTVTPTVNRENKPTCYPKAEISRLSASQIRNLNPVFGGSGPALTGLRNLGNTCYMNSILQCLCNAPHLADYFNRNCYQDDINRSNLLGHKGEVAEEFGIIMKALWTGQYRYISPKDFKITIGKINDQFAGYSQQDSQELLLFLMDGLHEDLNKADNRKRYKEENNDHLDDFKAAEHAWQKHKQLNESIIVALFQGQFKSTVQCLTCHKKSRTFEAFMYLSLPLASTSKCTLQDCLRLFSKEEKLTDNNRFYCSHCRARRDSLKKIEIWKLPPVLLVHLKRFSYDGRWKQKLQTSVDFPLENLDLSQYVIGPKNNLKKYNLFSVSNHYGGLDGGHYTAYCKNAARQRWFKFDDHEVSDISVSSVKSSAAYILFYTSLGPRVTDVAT
USP28 block: blocks human USP28 ubiquitin-rhodamine cleavage; Q96RU2; purified USP28, Ub-rhodamine cleavage fluorescence, 30 min; inhibition, % at 25 µM; actives 3% (n = 47,000); AID 1645857
USP17 inh: inhibitors of human USP17 deubiquitinase. actives 6.5% (n = 47,000). inhibition, % at 50 µM. purified USP17, Ub-rhodamine cleavage fluorescence, 3 h. A8MUK1. AID 1645855
USP30 block: human USP30 deubiquitinase inhibition; Q70CQ3; purified USP30, Ub-rhodamine cleavage fluorescence; inhibition, % at 25 µM; actives 5.3% (n = 47,000); AID 1645860
Active calls of the source: *; i = inactive; nt = no result given. No stated cut-off is given here; in the data, active means inhibition above about 30%; inactive means the rest.

SMILES | USP8 inh | USP28 block | USP17 inh | USP30 block
O=C(/C=C/c1ccc(Cl)cc1)Nc1nc2n(n1)C(c1ccccc1)CC(=O)N2 (stereo unspecified) | 20.7 | -1.4 | 3.5 | 11.8
Cc1ccc(CNC(=O)c2nn(C)c3c2CCc2sccc2-3)cc1 | 16.1 | 35.9* | nt | 33.0*
O=C(Nc1cccc2ccccc12)C1CCN(c2ccc(-c3ccc(F)cc3)nn2)CC1 | 3.1 | nt | 44.1* | nt
Cc1ccc(C)n1-c1ccsc1-c1cc2ncc(S(C)(=O)=O)c(N)n2n1 | -11.1 | -14.0 | -0.9 | -64.2
Cc1ccc(CNC(=O)NC2CCN(c3ccccc3)C2=O)cc1 (stereo unspecified) | 31.8* | 9.2 | 7.6 | 32.8*
COc1cc2nc(NC(=O)c3ccc(OC(F)(F)F)cc3)sc(=O)c2cc1OC | 1.8 | 0.3 | 2.7 | 7.6
O=C(COc1cccc(N2CCCC2=O)c1)Nc1ccc2c(c1)OCCO2 | -1.1 | 36.4* | -3.1 | -14.0
O=C(Cc1ccc(Br)cc1)Nc1ccc2c(c1)OCO2 | 25.6 | 9.5 | 44.2* | 3.4
O=C(c1ccc(Cl)cc1)N(c1ccccn1)C1CCCCC1 | 54.2* | 47.6* | 86.5* | 80.5*
CC(NCCc1ccc(Cl)cc1)c1nc2scc(-c3ccccc3)c2c(=O)[nH]1 (stereo unspecified) | -16.7 | -3.7 | 35.0* | -24.4
COc1ccc(CNC(=O)c2ccc(S(=O)(=O)Nc3ccccc3F)cc2)cc1 | 11.5 | 10.9 | 24.6 | 31.0*
NC(=O)COC(=O)c1ccc(-c2ccc3c(c2)OCCO3)s1 | -77.5 | 11.5 | 9.7 | -2.5
COc1ccc(C(=O)N(c2ccc(F)cc2)c2nc3ccccc3s2)cc1OC | -39.3 | 3.9 | 4.4 | 48.4*
COc1ccc2cc(C(C)C(=O)NCc3ccccc3)ccc2c1 (stereo unspecified) | -12.0 | 28.3 | 12.4 | 41.7*
C[C@@H](NS(=O)(=O)c1ccc(F)c(Cl)c1)C(=O)NCc1cscn1 | 0.5 | -2.9 | -0.7 | -0.2
O=S(=O)(c1cccc2cccnc12)N1CCCC1c1ccc(F)cc1 (stereo unspecified) | 4.9 | 9.6 | -5.3 | -8.7
Cc1ccc(NC2=NC(c3ccccc3)(C(F)(F)F)C(C#N)=C3C=CC=CN23)cc1 (stereo unspecified) | 63.0* | -9.6 | 25.9 | -56.3
C=C1C=C(NCCCN2CCOCC2)n2nc3nc(C)cc(C)c3c2N1 | 13.7 | 5.2 | 1.0 | 2.7
Cc1nc(CS(=O)c2ccc(Cl)cc2)cc(Oc2ccc(Cl)cc2Cl)n1 (stereo unspecified) | -7.4 | 17.3 | 10.4 | 10.1
O=C(c1ccncc1)N1CCC2(CCN(Cc3cccc(Cl)c3)C2)C1 (stereo unspecified) | -17.8 | -17.2 | -6.0 | -12.8
CCN(CC)C(=O)CN1CCC(Nc2nc3c(c(=O)[nH]2)CCCC3)CC1 | -83.2 | -9.4 | -14.3 | -27.1
COc1ccc(NC(=O)C2CCCN(S(=O)(=O)N3CCOCC3)C2)cc1 (stereo unspecified) | 19.8 | 1.8 | 17.1 | -16.7
Cc1cn2c3c(=O)n(CC(=O)c4ccccc4)c(=O)n(C)c3nc2n1C(C)C | -0.1 | nt | -3.4 | nt
C[C@H]1CCCC(=O)CCCCCc2cc(OCc3ccccc3)cc(O)c2C(=O)O1 | 12.1 | 4.1 | 20.9 | 31.8*
O=C(CC1CCOCC1)N1CCC(c2cc(=O)n3[nH]ccc3n2)CC1 | -30.4 | -7.0 | -12.5 | -4.8
SMILES | USP8 inh | USP28 block | USP17 inh | USP30 block
COc1ccc(C(=O)NCc2noc(C3CCCCC3)n2)cc1C#N | -52.0 | 42.4* | -14.3 | -3.5
COC(=O)N1C[C@H](Oc2ccccn2)[C@H]2C[C@@H]1CC[C@H]2N1CCOCC1 | -0.1 | -4.3 | -2.2 | -9.4
O=C(COc1ccc(Cl)cc1Cl)Nc1ccc2[nH]c(=O)[nH]c2c1 | 51.2* | 46.5* | 35.4* | 66.2*
O=C(CCSc1ccccc1)Nc1ccc(Oc2ccccc2)cc1 | 13.2 | 2.9 | 42.2* | 5.0
Cc1ccccc1-c1noc(-c2cccn(CC(=O)Nc3ccccc3F)c2=O)n1 | 75.7* | -24.0 | 7.6 | -36.0
O=C(NCc1ccc(F)cc1)c1noc2c1CCc1sccc1-2 | 0.9 | -17.2 | 0.5 | 18.6
Cc1ccc(Nc2nc(N)nc(CN3CCCC3C(N)=O)n2)cc1 (stereo unspecified) | 18.0 | 14.8 | 13.0 | 16.3
O=C(COc1ccccc1C(=O)Nc1ccccc1)Nc1ccc2[nH]c(=O)[nH]c2c1 | -6.4 | -0.4 | 37.8* | -27.0
COc1ccc(NC(=O)c2ccc(C)cc2)cc1 | -0.1 | 25.2 | 44.8* | 30.7*
O=C(Nc1ccc(F)cc1)c1cn(CC(O)c2ccc3c(c2)OCO3)nn1 (stereo unspecified) | 0.0 | 0.4 | 1.8 | 15.3
O=S(=O)(c1ccc2c(c1)OCO2)N1CCc2nc3ccccc3n2CC1 | 10.5 | 6.1 | 10.0 | 19.8
O=S(=O)(NNc1nc2ccccc2nc1C(F)(F)F)c1ccc(Br)cc1 | -28.7 | 12.0 | 12.7 | 36.4*
COc1ccc(Cl)cc1N1C(=O)[C@H]2[C@@H](C1=O)[C@]1(C(=O)Nc3c(C)cc(C)cc31)N1CCC[C@@H]21 | -235.2 | -239.7 | -185.7 | i
CC(NC(=O)c1ccccc1)c1nc2ccccc2n1CC(=O)Nc1ccc2c(c1)OCO2 (stereo unspecified) | 74.0* | 14.5 | 53.8* | 49.0*
Cc1nc(-c2ccc(F)cc2)sc1C(=O)N1CCN(C=O)CC1 | 10.0 | 6.5 | 6.4 | 16.1
Cc1nn(-c2ccc(F)cc2)c(C)c1S(=O)(=O)N1CCC(C(=O)NC2CC2)CC1 | 11.5 | 1.4 | 7.5 | 21.3
O=C(CC1N=C(N2CCN(c3ccccc3)CC2)NC1=O)Nc1ccc(Cl)cc1 (stereo unspecified) | 6.2 | 0.1 | -0.5 | 1.8
Cc1cc(Cl)ccc1OCC(=O)Nc1ccccc1 | 0.0 | -5.7 | 13.6 | -3.2
CCC(=O)Nc1nc(-c2ccc(C)cc2)ns1 | 2.7 | 6.3 | 45.6* | -79.8
C=C[C@]1(C)C=C2C(=O)[C@]3(O)OC(=O)[C@@]4(CCCC(C)(C)[C@H]34)[C@@]2(O)CC1 | 20.5 | 24.5 | 69.3* | 25.1
CC(C)(C)c1ccc(/C=C/C(=O)Nc2ccc3c(c2)OCCO3)cc1 | -8.8 | 33.5* | -2.2 | -8.2
Cc1ccc(CNC(=O)COC(=O)c2cc(-c3ccccc3Cl)nc3ccccc23)cc1 | 12.9 | 26.2 | 13.4 | -26.5
O=C(Cn1cnc2ccccc21)Nc1ccc2c(c1)CCC2 | 14.9 | 26.6 | 32.4* | 52.6*
Cn1c(=O)c2c(nc3n(-c4ccc(F)cc4)c(-c4ccc(Br)cc4)cn23)n(C)c1=O | 4.0 | 0.0 | 5.7 | 0.9
COc1cccc(S(=O)(=O)N2CCN3Cc4ccccc4N(C)CC3C2)c1 (stereo unspecified) | -298.2 | -223.5 | -120.5 | i
O=C(Nc1ccc(N2CCN(c3ccccc3)C2=O)nc1)C1CCOC1 (stereo unspecified) | -27.4 | 10.4 | 26.4 | 34.9*
Cc1cc(N2C(=O)c3oc4ccccc4c(=O)c3C2c2cccc(F)c2)no1 (stereo unspecified) | -4.5 | -0.4 | 0.1 | 8.9
Cn1cc(NC(=O)Nc2cccc3ccccc23)c2ccccc21 | 88.6* | -0.1 | 62.9* | -60.2
O=c1[nH]c2c(cc1CNc1ccc(Oc3ccccc3)cc1)c(-c1ccc(F)cc1)nn2-c1ccccc1 | 77.2* | -30.7 | 26.9 | -146.2

Screening results (PubChem BioAssay)
